High-throughput results: PubChem, several laboratories
This is a sample that favours compounds with a hit; in the whole collection about 1.6% have one here.
GRK2 inh = blocks RNA aptamer binding to human GRK2; P25098; bead flow cytometry, FAM-aptamer displacement from GRK2; inhibition of aptamer binding, % at 10 µM; 0.59% of 330,000 active; AID 488847;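 active = inhibition of aptamer binding above 40%, roughly 3 SD of noise, on plates passing a quality check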;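 also: median bead fluorescence of bound FAM aptamer so fluorescent compounds give negative values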
JMJD2C inh = human JMJD2C demethylase inhibition | inhibition, % at 2.35 µM | Q9H3R0 | 0.069% of 330,000 active | GST-JMJD2C(1-420) H3K9me3 demethylation, DELFIA europium;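 active = more than half of a compound's replicate wells show inhibition beyond 50%, single wells judged on their own value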;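 also: signal counts dimethyl H3K9 product captured on neutravidin plate; 0% = median of DMSO wells and 100% = 0.3 times that DMSO median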
DSG3 Ab inh = inhibitors of pemphigus antibody binding to human desmoglein-3 | AID 588358 | DSG3-coupled beads, scFv-anti-DSG3-GFP binding, flow cytometry; stronger effect = lower value | 0.48% of 310,000 active | binding (percent of control), % at 10 µM | P32926;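 active = binding more than 3 SD below its plate's average and above zero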;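 also: hits lower antibody fragment binding to DSG3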
PREPL inhibitor = inhibitors of human prolyl oligopeptidase-like enzyme PREPL; inhibition, % at 5.96 µM; recombinant PREPL, fluorescence polarization activity-based probe; Q4J6C6; 0.68% of 320,000 active;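 also: 0% = enzyme with DMSO and 100% = wells lacking enzyme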
VLA-4 inh = inhibition in a human VLA-4 binding assay. P13612. VLA-4 expressing cells, ligand binding flow cytometry. inhibition, % (about 7 µM as worked out from the volumes in the protocol). 0.2% of 330,000 active. AID 2557; in the data active = inhibition above about 50%
PREPL inh cf = human PREPL inhibition, confirmation; AID 2803; recombinant PREPL, fluorescence polarization activity probe; 67% of 2,000 active; inhibition, % at 5.96 µM; shares compounds with PREPL inhibitor;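 also: 0% = protein with DMSO and 100% = wells lacking protein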
The depositor's hits bear a star. Rule as the data show it, unless noted: active = inhibition above about 43%; inactive = the rest.

How did C[C@H]1CN([C@@H](C)CO)C(=O)Cc2cc(NC(=O)CCN3CCOCC3)ccc2O[C@@H]1CN(C)Cc1ccc(Oc2ccccc2)cc1 do in these assays?
GRK2 inh: 0.0; JMJD2C inh: 4.5; DSG3 Ab inh: 109.1; PREPL inhibitor: 52.7*; VLA-4 inh: 24.2; PREPL inh cf: 54.2*

How did CC1=NN(c2ccc(C(=O)O)cc2)C(=O)/C1=C\c1ccc(OC(=O)c2cccs2)cc1 do in these assays?
GRK2 inh: 4.0; JMJD2C inh: -21.8; DSG3 Ab inh: 100.8; PREPL inhibitor: 45.3*; VLA-4 inh: 6.5; PREPL inh cf: 61.5*

Results for O=C(O)/C=C\C(=O)Nc1ccc(N2CCN(c3ccc(Cl)cc3)CC2)cc1 ?
GRK2 inh: 0.0; JMJD2C inh: -1.0; DSG3 Ab inh: 106.5; PREPL inhibitor: 48.3*; VLA-4 inh: -14.0; PREPL inh cf: 29.4

Results for COc1cc(-c2nnc(-c3ccncc3)o2)ccc1OCc1ccccc1 ?
GRK2 inh: 1.0; JMJD2C inh: -1.0; DSG3 Ab inh: 103.5; PREPL inhibitor: 44.4*; VLA-4 inh: -9.4; PREPL inh cf: 42.9

How did CC(=O)N1CCN(c2ccccc2NC(=O)Cc2ccc(Cl)cc2)CC1 do in these assays?
GRK2 inh: 0.0; JMJD2C inh: 0.7; DSG3 Ab inh: 103.5; PREPL inhibitor: -0.7; VLA-4 inh: -14.2

What do the screens show for `Cc1ccccc1OCCCC(=O)Nc1ccc(N2CCOCC2)cc1`?
GRK2 inh: 5.0; JMJD2C inh: -3.5; DSG3 Ab inh: 97.2; PREPL inhibitor: 50.4*; VLA-4 inh: 3.3; PREPL inh cf: 34.2

What do the screens show for `COc1cccc2c(N/N=C/c3ccccc3)cc(C)nc12`?
GRK2 inh: 1.0; JMJD2C inh: -8.4; DSG3 Ab inh: 99.7; PREPL inhibitor: 7.9; VLA-4 inh: 7.4

Results for COc1ccc2c(/C=N/Nc3ccc(C(=O)O)cc3)c[nH]c2c1 ?
GRK2 inh: 2.0; JMJD2C inh: -0.8; DSG3 Ab inh: 98.7; PREPL inhibitor: 56.3*; VLA-4 inh: -11.5; PREPL inh cf: 9.8

Results for COc1ccc(-c2cn3c(C)c(C(=O)Nc4ccncc4)sc3n2)cc1 ?
GRK2 inh: 0.0; JMJD2C inh: -1.9; DSG3 Ab inh: 97.9; PREPL inhibitor: -4.0; VLA-4 inh: -5.8

Results for CC(=O)N1c2ccc(S(=O)(=O)NCC3CCC(C(=O)Nc4cc(C)ccn4)CC3)cc2CC1C (stereo not drawn) ?
GRK2 inh: 0.0; JMJD2C inh: 23.6; PREPL inhibitor: 8.2; VLA-4 inh: 1.8

What do the screens show for `CCc1ccc(NC(=O)NCc2ccc3c(c2)OCO3)cc1`?
GRK2 inh: 4.0; JMJD2C inh: -11.7; DSG3 Ab inh: 105.2; PREPL inhibitor: 3.1; VLA-4 inh: -5.6

How did Cc1ccn2c(Nc3ccccc3)c(-c3ccccn3)nc2c1 do in these assays?
GRK2 inh: 0.0; JMJD2C inh: -1.9; DSG3 Ab inh: 97.8; PREPL inhibitor: 66.7*; VLA-4 inh: 14.9; PREPL inh cf: 63.1*

Results for O=S(=O)(c1ccccc1C(F)(F)F)N1CCN(CC(O)COc2ccccc2F)CC1 (stereo not drawn) ?
GRK2 inh: 2.0; JMJD2C inh: 4.1; DSG3 Ab inh: 118.5; VLA-4 inh: -6.3

Results for Cc1cc(NC(=O)CCCN2C(=O)c3cccnc3C2=O)no1 ?
GRK2 inh: 0.0; JMJD2C inh: 1.9; DSG3 Ab inh: 97.2; PREPL inhibitor: 8.4; VLA-4 inh: 1.3

Results for Cc1cc(C)cc(N(CCC#N)C(=O)COC(=O)CCc2c[nH]c3ccccc23)c1 ?
GRK2 inh: 1.0; JMJD2C inh: 4.5; DSG3 Ab inh: 97.5; PREPL inhibitor: 45.6*; VLA-4 inh: 10.2; PREPL inh cf: 38.8

What do the screens show for `COc1ccc(C)cc1Nc1n[n+](-c2ccccc2)c(-c2ccc(N(C)C)cc2)s1`?
GRK2 inh: 0.0; JMJD2C inh: 2.8; DSG3 Ab inh: 179.6; PREPL inhibitor: 61.0*; VLA-4 inh: inactive; PREPL inh cf: 68.9*

What do the screens show for `O=C(CP(=O)(c1ccccc1)c1ccccc1)Nc1nc2ccccc2s1`?
GRK2 inh: 1.0; JMJD2C inh: -25.5; DSG3 Ab inh: 111.7; PREPL inhibitor: 50.0*; VLA-4 inh: -3.0; PREPL inh cf: 41.2

Results for CC(OC(=O)c1cc2c(ccc3ccccc32)oc1=O)c1nc2ccccc2s1 (stereo not drawn) ?
GRK2 inh: 0.0; JMJD2C inh: -3.8; DSG3 Ab inh: 94.4; PREPL inhibitor: -9.8; VLA-4 inh: 18.5

Results for CCCCN1C(=N)N([C@@H](CCC)CN2CCC[C@H]2CN2C(N)=NC[C@@H]2Cc2ccccc2)C[C@H]1[C@H](C)CC ?
GRK2 inh: 0.0; JMJD2C inh: 8.2; DSG3 Ab inh: 107.0; PREPL inhibitor: 44.7*; VLA-4 inh: 2.4; PREPL inh cf: 47.4*

Results for CN(C)CCOc1ccc(-c2c(-c3ccsc3)sc3ccccc23)cc1 ?
GRK2 inh: 0.0; JMJD2C inh: -7.4; DSG3 Ab inh: 102.8; PREPL inhibitor: -13.1; VLA-4 inh: 43.9

What do the screens show for `CCN1C(=O)[C@H]2[C@@H](c3ccc(-c4ccc(F)cc4)cc3)N3CCCC[C@@]3(C(=O)OC)[C@H]2C1=O`?
GRK2 inh: 1.0; JMJD2C inh: 1.3; DSG3 Ab inh: 103.7; PREPL inhibitor: 45.4*; VLA-4 inh: 22.7; PREPL inh cf: 40.1

What do the screens show for `CC(=O)c1ccc(S(=O)(=O)NC2CC(=O)N(c3cccc(F)c3)C2)cc1` (stereo not drawn)?
GRK2 inh: 3.0; JMJD2C inh: 57.8; DSG3 Ab inh: 102.2; PREPL inhibitor: -16.8; VLA-4 inh: 17.8

How did CCN(CC(=O)NC1CCS(=O)(=O)C1)S(=O)(=O)c1ccccc1Cl (stereo not drawn) do in these assays?
GRK2 inh: 1.0; JMJD2C inh: 6.3; DSG3 Ab inh: 103.2; PREPL inhibitor: 8.3; VLA-4 inh: -3.4

How did Cc1ccc(O)c(NC(=O)c2cc([N+](=O)[O-])ccc2Cl)c1 do in these assays?
GRK2 inh: 0.0; JMJD2C inh: -8.2; DSG3 Ab inh: 102.1; PREPL inhibitor: 3.5; VLA-4 inh: -22.5

What do the screens show for `COc1ccc2nc(C)cc(N/N=C/c3cccc(OC)c3O)c2c1`?
GRK2 inh: 0.0; JMJD2C inh: 1.7; DSG3 Ab inh: 122.8; PREPL inhibitor: 64.1*; VLA-4 inh: -4.8; PREPL inh cf: 59.5*

What do the screens show for `CCOC(OCC)c1cn(Cc2ccc3c(c2)C(=O)c2ccccc2C3=O)nn1`?
GRK2 inh: 0.0; JMJD2C inh: 4.3; PREPL inhibitor: 34.4; VLA-4 inh: -12.4

What do the screens show for `COc1ccc(NS(=O)(=O)c2cccc(NC(=O)c3ccc(S(=O)(=O)N4CCCCCC4)cc3)c2)cc1`?
GRK2 inh: 2.0; JMJD2C inh: -8.0; DSG3 Ab inh: 108.7; PREPL inhibitor: -13.9; VLA-4 inh: 5.1
